ERG-DNA inh: ERG Ets/DNA interaction inhibition | fluorescence polarization, His-ERG Ets domain / labelled DNA | actives 0.028% (n = 370,000) | P11308 | Potency, µM (highest dose often 76.9 µM), for inactives: top-dose FP activity, negative = inhibition, hits mostly inhibitors; active = well fitted inhibition curve with a large enough effect in the polarisation, with a control signal flat; inconclusive = small, poorly fitted or top-dose-only effect, or effect the other way, or a change in a side signal; inactive = no such curve, though single readings can be large or run the other way; the % refers to the polarisation;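 note: polarization taken with two DNA probes labelled with fluorescein and Texas red; potency is the fitted concentration of half-maximal effect; % of control where 0% means no effect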
Target sequence (P11308 whole entry, looked up, the tested form may be a part): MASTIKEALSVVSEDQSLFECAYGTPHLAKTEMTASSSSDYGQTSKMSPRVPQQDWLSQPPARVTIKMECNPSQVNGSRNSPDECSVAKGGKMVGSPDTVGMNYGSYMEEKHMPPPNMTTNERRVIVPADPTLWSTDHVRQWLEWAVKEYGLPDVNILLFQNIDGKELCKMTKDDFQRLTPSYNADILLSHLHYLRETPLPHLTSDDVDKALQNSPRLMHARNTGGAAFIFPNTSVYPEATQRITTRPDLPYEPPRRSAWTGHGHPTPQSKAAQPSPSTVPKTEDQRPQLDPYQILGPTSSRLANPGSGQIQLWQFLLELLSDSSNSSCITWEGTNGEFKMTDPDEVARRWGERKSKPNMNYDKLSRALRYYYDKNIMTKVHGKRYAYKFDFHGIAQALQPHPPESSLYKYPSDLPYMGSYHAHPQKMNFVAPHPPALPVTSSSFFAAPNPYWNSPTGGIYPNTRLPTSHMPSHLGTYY
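His-tagged ERG Ets domain (1 uM in the protein solution; 300mM KCl, 50mM Tris-HCl, 1mM EDTA, 1mM DTT, pH 7.5) received compound, then a probe mix of 5 nM fluorescein-DNA and 100nM Texas-615-DNA. Fluorescence polarization was read for both dyes.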
Nrf2 ARE act: Nrf2 pathway activation; AREc32 ARE-luciferase reporter (MCF7-derived line), luminescence, 24 h; Potency, µM (highest dose often 46.1 µM), without a hit: at the top dose activation, most hits filed as activators; actives 0.31% (n = 410,000); AID 624171; note: potency is the fitted concentration of half-maximal effect; % of control where 0% means no effect; nearly all actives have a fitted effect of over 65% in size
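Each well held 1000 AREc32 cells, which were incubated with compound for 24 hr at 37 deg C after overnight attachment, and ARE reporter activity was quantified by firefly luciferase luminescence.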
LDHA block: blocks human lactate dehydrogenase A. activity change, % (values are at about 110 or 230 µM). purified LDHA, NADH/diaphorase-resazurin fluorescence; stronger effect = lower value. AID 1347041. P00338. actives 0.15% (n = 480,000); in the data active = activity change below about -30%; inconclusive = mostly about -25% to -30%;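 note: plate controls were DMSO wells for no effect and wells without enzyme for full effect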
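Enzyme activity of human lactate dehydrogenase 5 (2 nM; 0.06 mM NADH, 0.2 mM pyruvate, 5 min, RT) is measured via a resazurin/diaphorase fluorescence readout of residual NADH.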
Nrf2 block: blocks Nrf2 signaling; A549 ARE-Fluc reporter, luciferase luminescence, 18-24 h; Potency, µM (top dose mostly 46 µM), without a hit: top-dose activity change, negative = inhibition, usual class: inhibitors; actives 2.1% (n = 360,000); note: potency is the fitted concentration of half-maximal effect; % is set by controls: 0 for no effect and ±100 for the full control effect; nearly all actives have a fitted effect of over 60% in size
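Reporter: ARE-Fluc in A549. Exposure: 18-24 h, 37 °C, 5% CO2, 5% FBS OPTI-MEM. Readouts: fluorescent cytotoxicity (CellTiter-Fluor), then luminescent Nrf2 signal after BugLite.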
12-LOX inh: blocks human arachidonate 12S-lipoxygenase | actives 1.1% (n = 580,000) | purified 12hLO, xylenol orange hydroperoxide absorbance | P18054 | Potency, µM (series often up to 108 µM), without a hit: at the highest dose activity change, negative = inhibition, hits mostly inhibitors | AID 1671190; note: potency is the fitted concentration of half-maximal effect; % is set by controls: 0 for no effect and ±100 for the full control effect
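Purified human 12hLO at 150 nM in 25 mM Hepes, 0.01% Triton X-100, pH 7.0, preincubated 15 min at room temperature with compound. Reaction started with 40 uM arachidonic acid, 30 min at room temperature. Hydroperoxide measured by Fe-xylenol orange, 573/405 nm absorbance ratio.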
A549 viability: kills or reduces viability of A549 cells in Nrf2 counter-screen. A549 ARE-Fluc cells, CellTiter-Fluor viability, 18-24 h. Potency, µM (top dose mostly 46 µM), for inactives: at the top dose activity change, negative = cytotoxicity, hits mostly inhibitors. actives 0.16% (n = 390,000). AID 504648; note: potency is the fitted concentration of half-maximal effect; % is set by controls: 0 for no effect and ±100 for the full control effect
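Cytotoxicity counterscreen: CellTiter-Fluor fluorescence was measured in A549 ARE_Fluc cells after 18-24 h of compound exposure in a concentration series. The subsequent BugLite luminescent read reports ARE-luciferase activity.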
* marks the source's active call; other numbers are inactive results; ? = inconclusive; · = no result given. This is a sample that favours compounds with a hit; in the whole collection about 2.7% have one here. Unless noted, calls come from the whole dose curve; as a rule, active = well fitted curve in the direction sought with a large enough effect; inconclusive = small, poorly fitted or top-dose-only effect, or another doubt; inactive = no such curve, though single readings can be large; an effect the other way counts as inactive or inconclusive.

SMILES | ERG-DNA inh | Nrf2 ARE act | LDHA block | Nrf2 block | 12-LOX inh | A549 viability
Cc1cc(C2CC(=O)OC3=C2C(=O)CC(C)(C)C3)c(C)s1 (configuration not stated) | · | · | 33 | · | 11% | ·
COc1ccc(-c2c(C)c3cc(OS(=O)(=O)c4ccc(F)cc4)ccc3oc2=O)cc1 | · | · | 2 | · | -12% | ·
O=c1c2cn[nH]c2nc(SCc2ccc3c(c2)OCCO3)n1-c1ccccc1 | -1% | 3% | -11 | 21µM* | 6% | -16%
Cc1cccc(N2CCN(CC(=O)NC(=O)NCC(F)(F)F)CC2)c1C | · | · | 3 | · | ? | ·
c1ccc(CN2CCC(CNc3ncnc4ccccc34)C2)cc1 (configuration not stated) | 13% | 0% | -6 | 21µM* | ? | -13%
O=C(Nc1ccccc1C(=O)O)c1cccc(NC(=O)c2ccccc2Br)c1 | -14% | -1% | -5 | -9% | ? | 0%
O=C(NCCC(c1ccccc1)c1ccccc1)NNc1cnccn1 | · | · | 5 | · | ? | ·
O=C(NCCCNC(=O)c1cc2ccccc2[nH]1)c1ccc(-c2ccccc2)cc1 | · | · | -7 | · | ? | ·
CCOc1ccc(NS(=O)(=O)c2ccc(C(=O)N(C)Cc3cccc(OC)c3OC)cc2)cc1 | 4% | 3% | -1 | 15µM* | ? | -7%
COc1ccc(Cn2c(-c3ccc(OC)cc3)n[nH]c2=S)cc1 | 15% | 1% | -3 | -16% | 16µM* | 1%
N#Cc1ccc(OCCOC(=O)c2ccccc2F)cc1 | · | · | 0 | · | ? | ·
O=C(O)CN1C(=O)/C(=C\c2cc(Br)ccc2OCc2ccc([N+](=O)[O-])cc2)SC1=S | -9% | 0% | -16 | ? | 8.9µM* | -21%
Cc1ccccc1Cc1sc(N)nc1C | · | · | 1 | · | 14µM* | ·
N/C(=N\OC(=O)c1cccc(Br)c1)c1ccccn1 | 2% | ? | -2 | ? | 0% | 1%
Cc1ccc(NC(=S)NC(=O)c2ccc(F)cc2)cc1S(=O)(=O)Nc1cccc(Cl)c1 | -5% | 4% | -11 | ? | 13µM* | -8%
O=C(/C=C/c1ccco1)Nc1ccc(S(=O)(=O)N2CCOCC2)cc1 | -10% | 11µM* | -5 | -2% | ? | 0%
ON=C1c2cc(OCCN3CCCCC3)ccc2-c2ccc(OCCN3CCCCC3)cc21 | 2% | 23% | 3 | 2% | · | ?
COc1ccc(C(NC(=O)c2nn(C)c(=O)c3ccccc23)C(C)C)cc1 (configuration not stated) | · | · | 6 | · | -4% | ·
CC1CCc2nc(/C(C#N)=C\c3ccco3)sc2C1 (configuration not stated) | · | · | -18 | · | ? | ·
Cc1cccc2sc(NC(=O)C3CCN(S(=O)(=O)c4cc([N+](=O)[O-])ccc4Cl)CC3)nc12 | 2% | 9% | 8 | 12µM* | 40µM* | ?
C=CCc1ccccc1OCC(=O)OCCNC(=O)c1cccnc1 | 2% | 0% | -4 | -3% | 40µM* | 11%
CCn1c2ccccc2c2cc(NC(=O)CSc3nnc(C4CC4)n3Cc3ccco3)ccc21 | 5% | 4% | -4 | 18µM* | ? | -12%
CCc1ccc(C2CC(=O)N3CN(Cc4ccccc4)CSC3=C2C#N)cc1 (configuration not stated) | · | · | 57 | · | 3.2µM* | ·
